The values below come from ChEMBL document CHEMBL3988442, “University of Dundee, Small-Polar-MMV Screening Library” (2021).

The target of experiment [1] is T1, Methionyl-tRNA synthetase, putative (Leishmania donovani (strain BPK282A1)) (UniProt E9BF75).
T1 sequence (whole entry): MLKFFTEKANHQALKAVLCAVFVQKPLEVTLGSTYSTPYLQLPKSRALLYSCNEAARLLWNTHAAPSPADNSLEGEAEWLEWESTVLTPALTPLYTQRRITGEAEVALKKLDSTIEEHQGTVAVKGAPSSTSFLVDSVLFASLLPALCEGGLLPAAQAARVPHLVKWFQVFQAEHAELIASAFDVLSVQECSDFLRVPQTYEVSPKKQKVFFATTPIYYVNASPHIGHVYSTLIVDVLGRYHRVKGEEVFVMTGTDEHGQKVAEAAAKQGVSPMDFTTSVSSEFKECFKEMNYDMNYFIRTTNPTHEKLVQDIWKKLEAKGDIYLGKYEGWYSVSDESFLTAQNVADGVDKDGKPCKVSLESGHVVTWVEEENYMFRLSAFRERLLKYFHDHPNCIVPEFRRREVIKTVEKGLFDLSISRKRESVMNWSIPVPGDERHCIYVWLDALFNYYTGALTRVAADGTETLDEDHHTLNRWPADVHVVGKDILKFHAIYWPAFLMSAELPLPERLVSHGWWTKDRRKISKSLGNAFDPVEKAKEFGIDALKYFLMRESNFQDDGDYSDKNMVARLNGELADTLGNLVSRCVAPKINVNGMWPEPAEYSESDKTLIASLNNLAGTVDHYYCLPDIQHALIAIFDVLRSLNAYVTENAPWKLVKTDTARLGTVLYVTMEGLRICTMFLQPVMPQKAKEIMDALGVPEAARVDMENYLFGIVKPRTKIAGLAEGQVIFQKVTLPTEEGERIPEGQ
In words: Leishmania donovani Methionine tRNA synthetase (LdMetRS):v7. Dose response assay. Format: functional. The arrangement: conc 80 nM, time 150 minutes.

The target in experiment [2] is Protein translocase subunit SecA (Escherichia coli (strain K12)) (UniProt P10408). In words: Assay to Identify E. coli SecA ATPase Inhibitors. In kind it is functional. The arrangement: scale not given: direction of the effect not stated beside the values. The settings on record: 30 µM.
The target in experiment [3] is T2, Ubiquitin-activating enzyme e1, putative (Leishmania donovani (strain BPK282A1)) (UniProt E9BSI1).
T2 sequence (whole entry): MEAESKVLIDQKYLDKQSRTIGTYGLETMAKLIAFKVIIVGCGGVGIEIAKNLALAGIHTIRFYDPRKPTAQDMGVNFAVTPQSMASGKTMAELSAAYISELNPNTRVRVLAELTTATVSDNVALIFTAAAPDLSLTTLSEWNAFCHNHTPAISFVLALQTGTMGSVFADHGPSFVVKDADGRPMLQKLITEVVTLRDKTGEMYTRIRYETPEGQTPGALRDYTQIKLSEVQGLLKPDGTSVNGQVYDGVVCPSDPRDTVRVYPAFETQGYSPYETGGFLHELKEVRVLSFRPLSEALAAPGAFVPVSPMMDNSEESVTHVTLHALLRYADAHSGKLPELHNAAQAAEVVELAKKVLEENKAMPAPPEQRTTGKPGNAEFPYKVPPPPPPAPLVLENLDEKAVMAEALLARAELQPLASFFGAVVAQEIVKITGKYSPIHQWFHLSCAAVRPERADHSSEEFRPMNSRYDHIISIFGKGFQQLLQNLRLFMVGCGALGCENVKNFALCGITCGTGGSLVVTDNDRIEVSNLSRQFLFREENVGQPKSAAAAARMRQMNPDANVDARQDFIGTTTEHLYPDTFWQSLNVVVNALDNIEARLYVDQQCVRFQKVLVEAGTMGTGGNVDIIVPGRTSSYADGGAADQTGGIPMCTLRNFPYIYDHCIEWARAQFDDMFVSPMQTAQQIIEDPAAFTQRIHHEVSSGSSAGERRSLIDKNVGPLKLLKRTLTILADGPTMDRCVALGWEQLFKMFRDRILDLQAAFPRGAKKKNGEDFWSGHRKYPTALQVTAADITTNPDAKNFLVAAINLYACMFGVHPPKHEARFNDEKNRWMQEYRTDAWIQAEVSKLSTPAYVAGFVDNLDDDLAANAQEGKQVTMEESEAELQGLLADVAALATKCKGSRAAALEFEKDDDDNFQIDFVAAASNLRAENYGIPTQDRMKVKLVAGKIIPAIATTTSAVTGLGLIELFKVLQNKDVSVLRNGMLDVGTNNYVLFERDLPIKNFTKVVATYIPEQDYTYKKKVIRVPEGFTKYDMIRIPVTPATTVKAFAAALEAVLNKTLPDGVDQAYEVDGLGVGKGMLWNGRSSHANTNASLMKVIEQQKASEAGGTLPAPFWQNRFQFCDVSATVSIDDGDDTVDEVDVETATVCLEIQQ
Briefly: Leishmania donovani Ubiquitin Activating Enzyme (LdE1). The arrangement: scale not given: direction of the effect not stated beside the values. The settings on record: 30 µM. Format: functional.

Experiment [4] deals with T3, Aspartate--tRNA(Asp/Asn) ligase (Mycobacterium tuberculosis (strain ATCC 25618 / H37Rv)) (UniProt P9WFW3).
T3 sequence (whole entry): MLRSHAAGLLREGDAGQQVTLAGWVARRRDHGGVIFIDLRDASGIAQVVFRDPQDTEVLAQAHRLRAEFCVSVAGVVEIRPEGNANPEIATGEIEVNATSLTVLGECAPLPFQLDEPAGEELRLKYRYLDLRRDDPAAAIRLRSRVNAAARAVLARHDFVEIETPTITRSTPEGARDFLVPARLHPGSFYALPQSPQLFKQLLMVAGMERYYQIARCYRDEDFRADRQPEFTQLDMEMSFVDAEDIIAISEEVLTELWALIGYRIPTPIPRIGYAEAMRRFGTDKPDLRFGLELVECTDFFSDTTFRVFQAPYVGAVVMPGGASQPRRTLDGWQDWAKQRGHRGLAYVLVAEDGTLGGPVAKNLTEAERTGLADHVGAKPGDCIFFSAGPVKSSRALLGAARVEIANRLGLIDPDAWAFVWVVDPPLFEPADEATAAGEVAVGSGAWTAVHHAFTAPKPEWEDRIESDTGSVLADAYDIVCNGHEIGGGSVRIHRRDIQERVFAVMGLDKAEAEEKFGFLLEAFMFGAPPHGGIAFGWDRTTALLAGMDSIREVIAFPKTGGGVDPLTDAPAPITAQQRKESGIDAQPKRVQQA
Briefly: Assay for Asp RNA synthetase-1 from Mycobacterium tuberculosis. In kind it is functional. The arrangement: scale not given: direction of the effect not stated beside the values. The conditions noted are these: 30 µM.

Experiment [5] has as its target AMP-activated protein kinase, AMPK (Homo sapiens) (UniProt P54646+O43741+P54619+Q9UGJ0+Q9Y478+Q13131+Q9UGI9). In words: AMP-dependent Kinase enzyme assay. An in vitro enzyme assay that detects ADP turnover that is directly proportional to AMPK activity. This uses naive AMPK that is activated during the assay with MK-8722. Format: functional. The arrangement: scale not given: direction of the effect not stated beside the values. The settings on record: 30 µM.

In experiment [6] the target is Sialic acid-binding Ig-like lectin 9 (Homo sapiens) (UniProt Q9Y336). Briefly: Hs-Siglec9 ALPHAscreen SOP 20170721. The arrangement: scale not given: direction of the effect not stated beside the values. The settings on record: 10 µM.
The subject of a further experiment is Trypanosoma cruzi. In words: Trypanosoma cruzi phosphomannomutase and mannose-1-phosphate guanylyltransferase assay. Format: functional. The arrangement: scale not given: direction of the effect not stated beside the values. The settings on record: 10 µM.
Experiment [7] concerns the target T4, Arginase-2, mitochondrial (Homo sapiens) (UniProt P78540).
T4 sequence (whole entry): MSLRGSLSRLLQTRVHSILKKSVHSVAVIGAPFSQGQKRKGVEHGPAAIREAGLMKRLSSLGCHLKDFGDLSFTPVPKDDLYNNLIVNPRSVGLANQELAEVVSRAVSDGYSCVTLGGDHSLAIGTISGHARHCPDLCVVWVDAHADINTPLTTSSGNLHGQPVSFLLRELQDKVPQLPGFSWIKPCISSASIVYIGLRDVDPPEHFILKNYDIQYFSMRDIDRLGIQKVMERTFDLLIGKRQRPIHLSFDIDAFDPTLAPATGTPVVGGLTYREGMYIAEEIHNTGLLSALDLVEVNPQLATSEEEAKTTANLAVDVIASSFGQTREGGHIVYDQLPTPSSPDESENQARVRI
Briefly: in vitro enzyme assay to detect the production of urea directly proportional to the activity of Arginase II. The settings on record: 33.3 µM. In kind it is functional. The arrangement: scale not given: in the data most compounds retested in dose-response had high values.

Experiment [8] addresses T5, Proteasome subunit beta (Trypanosoma cruzi) (UniProt O96673).
T5 sequence (whole entry): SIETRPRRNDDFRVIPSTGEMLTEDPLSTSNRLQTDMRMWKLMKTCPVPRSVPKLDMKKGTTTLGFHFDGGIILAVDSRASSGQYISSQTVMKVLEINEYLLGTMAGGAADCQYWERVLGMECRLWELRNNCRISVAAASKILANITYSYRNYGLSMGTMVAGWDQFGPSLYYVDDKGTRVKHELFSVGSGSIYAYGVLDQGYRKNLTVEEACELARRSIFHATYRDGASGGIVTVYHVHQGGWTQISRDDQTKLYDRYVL
Briefly: Trypanosoma cruzi proteasome chymotrypsin-like activity (TcProtChymo) assay. The conditions noted are these: 9.37 µM. Format: functional. The arrangement: scale not given: in the data most compounds retested in dose-response had high values.

Another experiment is filed under the species Homo sapiens. Briefly: To identify inhibition of the IFN signalling (Jak-Stat) pathway via expression of an eGFP reporter gene under the control of an IFN-stimulated response element (ISRE) containing MxA promoter. In kind it is functional. The settings on record: 30 µM. The arrangement: scale not given: direction of the effect not stated beside the values. (In a reporter assay the amount or activity of a reporter protein is the signal.)

The target of experiment [9] is Shiga toxin 2 (Escherichia coli O157:H7) (UniProt P09385+P09386). Briefly: E. coli 0.157:H7 Shiga Toxin SOP - stx2 screening assay. The arrangement: scale not given: direction of the effect not stated beside the values. The conditions noted are these: 30 µM. Format: functional.
In experiment [10] the target is T6, Tyrosyl-tRNA synthetase, putative (Trypanosoma cruzi (strain CL Brener)) (UniProt Q4DSP6).
T6 sequence (whole entry): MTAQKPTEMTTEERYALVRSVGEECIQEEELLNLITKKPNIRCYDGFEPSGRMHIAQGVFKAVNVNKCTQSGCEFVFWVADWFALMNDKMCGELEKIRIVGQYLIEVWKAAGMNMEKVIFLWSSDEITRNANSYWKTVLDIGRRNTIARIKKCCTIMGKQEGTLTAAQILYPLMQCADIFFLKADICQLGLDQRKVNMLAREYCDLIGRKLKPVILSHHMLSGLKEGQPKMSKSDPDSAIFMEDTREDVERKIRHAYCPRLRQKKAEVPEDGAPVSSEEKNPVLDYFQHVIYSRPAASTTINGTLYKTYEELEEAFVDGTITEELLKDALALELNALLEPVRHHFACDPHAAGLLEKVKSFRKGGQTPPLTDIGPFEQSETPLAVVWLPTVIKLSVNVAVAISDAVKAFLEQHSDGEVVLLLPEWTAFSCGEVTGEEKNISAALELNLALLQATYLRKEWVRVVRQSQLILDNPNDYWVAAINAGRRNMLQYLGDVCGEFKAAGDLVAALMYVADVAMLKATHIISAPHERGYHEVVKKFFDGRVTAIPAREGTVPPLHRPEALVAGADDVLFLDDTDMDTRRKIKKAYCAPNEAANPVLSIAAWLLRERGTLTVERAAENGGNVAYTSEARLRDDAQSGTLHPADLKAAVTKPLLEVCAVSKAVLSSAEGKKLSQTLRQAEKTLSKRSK
Briefly: Trypanosoma cruzi tyrosyl tRNA synthetase (TcYRS) _High Tyrosine SOP. The settings on record: 30 µM. Format: functional. The arrangement: scale not given: in the data most compounds retested in dose-response had high values.

In experiment [11] the target is T6, Tyrosyl-tRNA synthetase, putative (Trypanosoma cruzi (strain CL Brener)). In words: Trypanosoma cruzi tyrosyl tRNA synthetase (TcYRS) SOP. In kind it is functional. The arrangement: scale not given: direction of the effect not stated beside the values. The settings on record: 30 µM.
Experiment [12] has as its target Chromo domain-containing protein 1 (Saccharomyces cerevisiae (strain ATCC 204508 / S288c) (Baker's yeast)) (UniProt P32657). In words: ScCHD-1 Enzyme Inhibition Assay. Format: functional. The conditions noted are these: 30 µM. The arrangement: scale not given: in the data most compounds retested in dose-response had high values.

Each structure is given as a SMILES string. For some of these results: Potency and affinity values are given separately.

Sialic acid-binding Ig-like lectin 9 (Homo sapiens), sequence (Q9Y336 whole entry): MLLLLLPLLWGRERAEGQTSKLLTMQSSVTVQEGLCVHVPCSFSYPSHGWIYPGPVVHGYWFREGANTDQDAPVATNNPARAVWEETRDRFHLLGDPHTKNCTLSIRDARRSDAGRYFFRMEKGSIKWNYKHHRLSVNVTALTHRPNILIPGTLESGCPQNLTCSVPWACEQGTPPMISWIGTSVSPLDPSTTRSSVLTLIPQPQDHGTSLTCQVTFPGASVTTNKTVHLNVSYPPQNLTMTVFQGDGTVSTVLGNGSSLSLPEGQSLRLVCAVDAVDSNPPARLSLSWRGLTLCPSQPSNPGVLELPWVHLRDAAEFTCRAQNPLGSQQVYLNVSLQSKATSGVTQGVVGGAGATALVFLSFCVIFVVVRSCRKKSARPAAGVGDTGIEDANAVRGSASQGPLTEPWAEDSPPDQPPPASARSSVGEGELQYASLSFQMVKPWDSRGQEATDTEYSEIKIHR
Protein translocase subunit SecA (Escherichia coli (strain K12)), sequence (P10408 whole entry): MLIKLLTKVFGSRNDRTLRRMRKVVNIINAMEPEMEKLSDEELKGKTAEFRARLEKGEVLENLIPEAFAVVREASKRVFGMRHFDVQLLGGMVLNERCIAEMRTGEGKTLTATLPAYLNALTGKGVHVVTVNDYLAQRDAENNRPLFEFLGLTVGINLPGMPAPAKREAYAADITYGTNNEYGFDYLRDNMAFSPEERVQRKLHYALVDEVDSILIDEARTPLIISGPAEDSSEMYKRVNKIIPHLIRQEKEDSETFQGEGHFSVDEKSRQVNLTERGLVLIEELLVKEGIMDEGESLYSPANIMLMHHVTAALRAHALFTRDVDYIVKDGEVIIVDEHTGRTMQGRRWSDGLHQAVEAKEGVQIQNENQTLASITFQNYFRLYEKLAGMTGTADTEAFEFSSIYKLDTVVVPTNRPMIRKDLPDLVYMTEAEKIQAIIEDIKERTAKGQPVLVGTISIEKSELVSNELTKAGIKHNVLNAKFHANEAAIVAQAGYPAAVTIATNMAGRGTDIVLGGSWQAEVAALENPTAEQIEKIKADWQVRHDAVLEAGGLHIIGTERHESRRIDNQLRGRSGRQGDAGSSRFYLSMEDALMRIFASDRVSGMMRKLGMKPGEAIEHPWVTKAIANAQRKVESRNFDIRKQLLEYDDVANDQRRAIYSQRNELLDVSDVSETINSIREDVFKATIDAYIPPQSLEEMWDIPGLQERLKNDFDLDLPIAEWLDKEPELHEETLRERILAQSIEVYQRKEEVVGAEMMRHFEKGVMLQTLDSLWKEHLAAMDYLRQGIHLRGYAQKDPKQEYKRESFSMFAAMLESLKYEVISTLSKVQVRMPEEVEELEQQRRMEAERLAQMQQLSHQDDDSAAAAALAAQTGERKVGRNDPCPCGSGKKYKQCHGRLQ
Chromo domain-containing protein 1 (Saccharomyces cerevisiae (strain ATCC 204508 / S288c) (Baker's yeast)), sequence (P32657 whole entry, the tested form may be a part): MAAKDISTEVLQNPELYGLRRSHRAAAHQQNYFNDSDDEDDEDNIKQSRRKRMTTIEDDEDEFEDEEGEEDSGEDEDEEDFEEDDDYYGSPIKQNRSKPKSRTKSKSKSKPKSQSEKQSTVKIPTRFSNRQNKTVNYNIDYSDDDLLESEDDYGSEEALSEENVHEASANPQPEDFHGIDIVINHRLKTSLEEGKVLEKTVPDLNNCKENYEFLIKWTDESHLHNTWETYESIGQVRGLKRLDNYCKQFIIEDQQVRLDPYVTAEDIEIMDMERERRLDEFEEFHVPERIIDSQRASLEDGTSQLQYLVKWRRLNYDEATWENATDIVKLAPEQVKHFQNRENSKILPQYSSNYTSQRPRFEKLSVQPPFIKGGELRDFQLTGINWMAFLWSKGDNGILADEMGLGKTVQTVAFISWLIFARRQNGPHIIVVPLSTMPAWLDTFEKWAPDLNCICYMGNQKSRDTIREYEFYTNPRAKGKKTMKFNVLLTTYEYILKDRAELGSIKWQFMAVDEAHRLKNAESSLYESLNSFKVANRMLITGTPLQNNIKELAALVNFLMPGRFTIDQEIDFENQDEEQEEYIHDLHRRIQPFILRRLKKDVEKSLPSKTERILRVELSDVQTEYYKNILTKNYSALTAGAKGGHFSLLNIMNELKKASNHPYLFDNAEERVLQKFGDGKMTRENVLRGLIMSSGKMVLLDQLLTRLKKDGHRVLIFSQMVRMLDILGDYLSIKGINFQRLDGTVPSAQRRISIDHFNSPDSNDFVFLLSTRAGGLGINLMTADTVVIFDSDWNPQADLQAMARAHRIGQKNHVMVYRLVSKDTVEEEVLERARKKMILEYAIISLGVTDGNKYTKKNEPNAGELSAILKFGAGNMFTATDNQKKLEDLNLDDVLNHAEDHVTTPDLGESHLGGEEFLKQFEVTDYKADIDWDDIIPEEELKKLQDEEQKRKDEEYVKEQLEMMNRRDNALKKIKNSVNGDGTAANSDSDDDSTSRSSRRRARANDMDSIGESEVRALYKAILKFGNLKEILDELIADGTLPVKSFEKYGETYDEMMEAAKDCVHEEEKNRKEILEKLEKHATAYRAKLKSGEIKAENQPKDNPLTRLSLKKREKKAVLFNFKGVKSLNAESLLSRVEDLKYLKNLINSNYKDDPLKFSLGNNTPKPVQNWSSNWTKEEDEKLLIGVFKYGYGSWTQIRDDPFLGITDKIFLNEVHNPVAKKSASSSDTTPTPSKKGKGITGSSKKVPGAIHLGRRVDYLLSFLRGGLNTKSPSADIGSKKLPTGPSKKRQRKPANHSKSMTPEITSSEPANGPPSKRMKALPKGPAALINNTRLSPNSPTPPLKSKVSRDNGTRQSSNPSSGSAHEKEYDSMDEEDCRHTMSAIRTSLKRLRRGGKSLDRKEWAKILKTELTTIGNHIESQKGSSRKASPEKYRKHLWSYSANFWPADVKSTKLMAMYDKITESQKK

On to `Oc1ccc(Cl)cc1Cl`, for which the PXC50 in experiment [1] (MAX_EFFECT 9.315589354) and in experiment [1] (MAX_EFFECT 10.1511879) was under 3 in each case.

As to `O=C(N[C@H]1CN[C@H]2CCCO[C@H]21)c1cccnc1`, the Percent Effect in experiment [2] was 1.71%; in experiment [3], 16.4%; in experiment [4], -0.775%; in experiment [5], -3.57%; in [6], 7.91%; with Trypanosoma cruzi it was 5.36%. For the same compound, the Percent Effect was -2.4% in experiment [7]; 9.33% in experiment [8]; 8.46% in the experiment filed under Homo sapiens; -2.82% in [9]; 8.33% in experiment [10]; 11.1% in [11]. Besides, the Percent Effect in [12] is -3%.

As for `O=C(Cc1csc(-c2ccco2)n1)N1CCN(CCO)CC1`, the Percent Effect in [2] was 0.294%; in [3], 1.27%; in experiment [4], -0.16%; in [5] it was 8.43%; in experiment [6] it was 2.75%; with Trypanosoma cruzi it was 0.308%. The Percent Effect in experiment [7] was 8.39%; in experiment [8] it was 5.49%; in the experiment listed under Homo sapiens, 11.1%; in experiment [9] it was -23.6%; in experiment [10], 3.12%; in experiment [11] it was 5.06%. In addition, the Percent Effect in experiment [12] was -4.16%.
